In publication PMC7862700, “An all-to-all approach to the identification of sequence-specific readers for epigenetic DNA modifications on cytosine”:

Key:
Test in all cases: DAPPL (digital affinity profiling via proximity ligation, sequencing); 10 mM Tris-HCl pH 7.5, 50 mM NaCl, 1 mM DTT, 4% glycerol, room temperature, 30 min; GST-TFs on glutathione beads, 16-mer random dsDNA library, 0.1% formaldehyde crosslink after washing; high values mean tight binding
Conditions in all cases: protein: recombinant; tags: N-terminal GST; dsDNA, one strand shown
[1] = biological target: T1, FLI1 (Homo sapiens, UniProt Q01543 1-452)
T1 sequence: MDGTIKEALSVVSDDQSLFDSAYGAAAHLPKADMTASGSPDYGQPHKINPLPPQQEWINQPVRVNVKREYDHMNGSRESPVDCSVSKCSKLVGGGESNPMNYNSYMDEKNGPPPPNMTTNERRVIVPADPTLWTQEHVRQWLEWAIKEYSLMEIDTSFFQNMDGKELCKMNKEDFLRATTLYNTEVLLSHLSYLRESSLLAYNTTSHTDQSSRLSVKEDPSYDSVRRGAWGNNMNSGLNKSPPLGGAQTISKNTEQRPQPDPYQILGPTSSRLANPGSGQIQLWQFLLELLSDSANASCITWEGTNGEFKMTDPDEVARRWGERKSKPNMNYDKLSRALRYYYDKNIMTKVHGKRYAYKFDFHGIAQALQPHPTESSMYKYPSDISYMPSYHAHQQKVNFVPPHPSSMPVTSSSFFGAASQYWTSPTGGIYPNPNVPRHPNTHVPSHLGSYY
Summary of the method: (§1)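 Human transcription factors fused to GST were expressed in yeast, captured on glutathione beads, given DNA barcodes and pooled with a GST-only negative control. Pools were incubated with 200 nmole of a 16-mer random double-stranded DNA library in Tris/NaCl/DTT/glycerol buffer at room temperature for 30 min. They were then washed, crosslinked with 0.1% formaldehyde, proximity-ligated (BsaI/T4 ligase, 1 h, 37 °C), PCR-amplified and sequenced on an Illumina NextSeq500. Binding signal is each 6-mer's read frequency for a factor divided by its frequency for the GST control.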

[2] = biological target: T2, ELK1 (Homo sapiens, UniProt P19419 1-428)
T2 sequence: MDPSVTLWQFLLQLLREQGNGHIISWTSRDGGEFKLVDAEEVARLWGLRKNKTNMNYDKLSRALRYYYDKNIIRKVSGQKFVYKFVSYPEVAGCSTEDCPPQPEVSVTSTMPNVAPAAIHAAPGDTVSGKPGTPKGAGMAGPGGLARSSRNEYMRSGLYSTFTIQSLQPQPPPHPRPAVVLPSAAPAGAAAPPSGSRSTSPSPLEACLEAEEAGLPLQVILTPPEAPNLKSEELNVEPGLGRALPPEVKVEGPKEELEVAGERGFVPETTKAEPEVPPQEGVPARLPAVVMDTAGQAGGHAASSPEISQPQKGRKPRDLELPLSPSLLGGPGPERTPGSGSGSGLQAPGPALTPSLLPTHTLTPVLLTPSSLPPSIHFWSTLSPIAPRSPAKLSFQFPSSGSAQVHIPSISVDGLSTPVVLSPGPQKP
Summary of the method: as §1

[3] = biological target: T3, GABPA (Homo sapiens, UniProt Q06546 1-454)
T3 sequence: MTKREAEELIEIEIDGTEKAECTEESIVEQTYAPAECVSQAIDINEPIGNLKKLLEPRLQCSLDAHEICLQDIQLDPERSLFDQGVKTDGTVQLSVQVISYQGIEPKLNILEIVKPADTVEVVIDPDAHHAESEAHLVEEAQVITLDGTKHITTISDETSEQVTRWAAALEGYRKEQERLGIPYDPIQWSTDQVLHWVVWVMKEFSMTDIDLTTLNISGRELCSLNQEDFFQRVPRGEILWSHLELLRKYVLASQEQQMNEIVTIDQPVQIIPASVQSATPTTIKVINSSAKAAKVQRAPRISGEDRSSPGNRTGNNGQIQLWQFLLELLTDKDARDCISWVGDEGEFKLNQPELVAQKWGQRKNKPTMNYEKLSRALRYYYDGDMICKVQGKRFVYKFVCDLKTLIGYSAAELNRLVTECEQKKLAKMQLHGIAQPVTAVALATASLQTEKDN
Summary of the method: as §1

[4] = biological target: T4, ERG (Homo sapiens, UniProt P11308 1-479)
T4 sequence: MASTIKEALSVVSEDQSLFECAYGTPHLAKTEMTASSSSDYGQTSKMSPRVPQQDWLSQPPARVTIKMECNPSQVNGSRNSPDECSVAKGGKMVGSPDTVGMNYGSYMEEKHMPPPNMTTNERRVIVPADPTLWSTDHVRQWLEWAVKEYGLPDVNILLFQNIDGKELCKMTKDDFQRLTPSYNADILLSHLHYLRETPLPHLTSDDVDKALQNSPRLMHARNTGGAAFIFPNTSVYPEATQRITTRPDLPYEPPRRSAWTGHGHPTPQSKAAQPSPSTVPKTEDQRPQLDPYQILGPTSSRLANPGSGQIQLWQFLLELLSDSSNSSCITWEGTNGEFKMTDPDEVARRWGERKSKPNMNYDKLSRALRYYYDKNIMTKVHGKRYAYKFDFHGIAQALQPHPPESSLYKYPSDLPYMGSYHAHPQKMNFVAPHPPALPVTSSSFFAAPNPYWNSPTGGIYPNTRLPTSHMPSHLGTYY
Summary of the method: as §1

[5] = biological target: ELF1 (Homo sapiens, UniProt P32519 1-619)
ELF1, sequence (P32519 whole entry): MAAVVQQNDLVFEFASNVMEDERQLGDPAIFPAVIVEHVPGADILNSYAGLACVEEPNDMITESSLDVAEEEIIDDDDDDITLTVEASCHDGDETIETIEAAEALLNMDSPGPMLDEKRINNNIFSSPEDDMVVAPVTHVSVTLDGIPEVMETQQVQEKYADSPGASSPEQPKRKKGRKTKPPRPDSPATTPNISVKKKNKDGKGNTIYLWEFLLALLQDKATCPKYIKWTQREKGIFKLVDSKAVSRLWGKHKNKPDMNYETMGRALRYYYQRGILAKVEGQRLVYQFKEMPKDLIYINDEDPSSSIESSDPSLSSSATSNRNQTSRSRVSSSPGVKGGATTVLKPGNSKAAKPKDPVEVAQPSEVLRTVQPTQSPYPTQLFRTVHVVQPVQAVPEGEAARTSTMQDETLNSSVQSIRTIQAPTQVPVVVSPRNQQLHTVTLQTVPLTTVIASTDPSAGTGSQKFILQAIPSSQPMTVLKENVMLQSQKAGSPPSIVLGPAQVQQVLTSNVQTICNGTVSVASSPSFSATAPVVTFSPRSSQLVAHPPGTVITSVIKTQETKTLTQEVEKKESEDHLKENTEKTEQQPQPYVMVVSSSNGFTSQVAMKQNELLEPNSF
Summary of the method: as §1

[6] = biological target: T5, EHF (Homo sapiens, UniProt Q9NZC4 1-300)
T5 sequence: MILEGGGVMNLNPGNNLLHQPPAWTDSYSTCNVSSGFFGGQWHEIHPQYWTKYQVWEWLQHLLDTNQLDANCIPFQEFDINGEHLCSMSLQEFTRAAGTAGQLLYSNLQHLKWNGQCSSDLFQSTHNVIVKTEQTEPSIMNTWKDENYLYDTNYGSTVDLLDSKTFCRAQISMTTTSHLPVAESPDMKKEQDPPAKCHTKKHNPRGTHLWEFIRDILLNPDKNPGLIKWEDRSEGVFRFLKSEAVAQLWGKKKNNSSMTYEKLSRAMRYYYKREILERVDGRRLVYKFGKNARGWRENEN
Summary of the method: as §1

[7] = biological target: SPI1 (Homo sapiens, UniProt P17947 1-270)
Summary of the method: as §1

[8] = biological target: SPIB (Homo sapiens, UniProt Q01892 1-262)
SPIB, sequence (Q01892 whole entry): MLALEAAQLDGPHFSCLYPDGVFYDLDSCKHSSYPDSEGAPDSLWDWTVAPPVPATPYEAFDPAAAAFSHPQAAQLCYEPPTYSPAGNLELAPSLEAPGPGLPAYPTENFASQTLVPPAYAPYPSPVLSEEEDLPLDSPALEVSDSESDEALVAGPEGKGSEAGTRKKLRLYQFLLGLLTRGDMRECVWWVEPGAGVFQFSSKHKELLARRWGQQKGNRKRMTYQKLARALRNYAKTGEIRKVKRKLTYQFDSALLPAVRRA
Summary of the method: as §1

[9] = biological target: T6, ELK3 (Homo sapiens, UniProt P41970 1-407)
T6 sequence: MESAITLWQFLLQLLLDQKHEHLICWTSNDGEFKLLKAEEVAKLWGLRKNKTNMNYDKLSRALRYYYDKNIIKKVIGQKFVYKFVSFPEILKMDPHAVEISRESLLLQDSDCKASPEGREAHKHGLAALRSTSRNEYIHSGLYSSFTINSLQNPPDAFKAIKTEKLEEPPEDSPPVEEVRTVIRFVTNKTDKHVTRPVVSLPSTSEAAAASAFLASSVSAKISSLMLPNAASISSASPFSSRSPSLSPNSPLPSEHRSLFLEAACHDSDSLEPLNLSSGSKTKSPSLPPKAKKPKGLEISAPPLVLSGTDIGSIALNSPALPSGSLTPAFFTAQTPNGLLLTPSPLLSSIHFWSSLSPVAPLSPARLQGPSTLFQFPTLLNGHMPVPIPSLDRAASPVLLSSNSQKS
Summary of the method: as §1

[10] = biological target: T7, FEV (Homo sapiens, UniProt Q99581 1-238)
T7 sequence: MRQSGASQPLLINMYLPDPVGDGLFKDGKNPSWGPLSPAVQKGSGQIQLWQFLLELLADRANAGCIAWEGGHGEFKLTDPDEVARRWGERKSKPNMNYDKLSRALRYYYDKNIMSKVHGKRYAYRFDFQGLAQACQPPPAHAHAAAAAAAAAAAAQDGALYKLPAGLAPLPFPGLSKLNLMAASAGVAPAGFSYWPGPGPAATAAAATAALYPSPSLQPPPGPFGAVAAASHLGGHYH
Summary of the method: as §1

[11] = biological target: ETV5 (Homo sapiens, UniProt P41161 1-510)
ETV5, sequence (P41161 whole entry): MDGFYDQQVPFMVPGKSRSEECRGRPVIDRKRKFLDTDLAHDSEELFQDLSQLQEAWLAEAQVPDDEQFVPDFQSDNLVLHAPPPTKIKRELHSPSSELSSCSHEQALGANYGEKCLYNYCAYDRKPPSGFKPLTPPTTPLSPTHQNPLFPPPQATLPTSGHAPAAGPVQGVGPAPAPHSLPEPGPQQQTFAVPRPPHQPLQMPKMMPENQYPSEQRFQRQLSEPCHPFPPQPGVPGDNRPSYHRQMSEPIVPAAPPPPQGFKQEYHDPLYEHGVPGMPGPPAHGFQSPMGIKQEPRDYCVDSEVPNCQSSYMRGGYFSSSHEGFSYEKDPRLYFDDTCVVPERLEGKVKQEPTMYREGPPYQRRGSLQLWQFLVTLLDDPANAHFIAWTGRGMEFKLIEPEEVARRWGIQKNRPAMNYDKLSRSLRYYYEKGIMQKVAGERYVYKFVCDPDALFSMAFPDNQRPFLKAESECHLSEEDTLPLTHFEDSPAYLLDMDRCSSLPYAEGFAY
Summary of the method: as §1

[12] = biological target: T8, SPIC (Homo sapiens, UniProt Q8N5J4 1-248)
T8 sequence: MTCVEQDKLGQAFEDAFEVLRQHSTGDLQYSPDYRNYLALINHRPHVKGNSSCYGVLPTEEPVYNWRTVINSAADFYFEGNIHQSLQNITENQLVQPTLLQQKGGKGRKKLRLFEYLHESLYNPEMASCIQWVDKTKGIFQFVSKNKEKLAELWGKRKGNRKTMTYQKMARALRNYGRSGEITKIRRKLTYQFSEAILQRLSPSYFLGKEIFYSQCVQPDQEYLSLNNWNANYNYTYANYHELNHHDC
Summary of the method: as §1

[13] = biological target: ELF4 (Homo sapiens, UniProt Q99607 1-663)
ELF4, sequence (Q99607 whole entry): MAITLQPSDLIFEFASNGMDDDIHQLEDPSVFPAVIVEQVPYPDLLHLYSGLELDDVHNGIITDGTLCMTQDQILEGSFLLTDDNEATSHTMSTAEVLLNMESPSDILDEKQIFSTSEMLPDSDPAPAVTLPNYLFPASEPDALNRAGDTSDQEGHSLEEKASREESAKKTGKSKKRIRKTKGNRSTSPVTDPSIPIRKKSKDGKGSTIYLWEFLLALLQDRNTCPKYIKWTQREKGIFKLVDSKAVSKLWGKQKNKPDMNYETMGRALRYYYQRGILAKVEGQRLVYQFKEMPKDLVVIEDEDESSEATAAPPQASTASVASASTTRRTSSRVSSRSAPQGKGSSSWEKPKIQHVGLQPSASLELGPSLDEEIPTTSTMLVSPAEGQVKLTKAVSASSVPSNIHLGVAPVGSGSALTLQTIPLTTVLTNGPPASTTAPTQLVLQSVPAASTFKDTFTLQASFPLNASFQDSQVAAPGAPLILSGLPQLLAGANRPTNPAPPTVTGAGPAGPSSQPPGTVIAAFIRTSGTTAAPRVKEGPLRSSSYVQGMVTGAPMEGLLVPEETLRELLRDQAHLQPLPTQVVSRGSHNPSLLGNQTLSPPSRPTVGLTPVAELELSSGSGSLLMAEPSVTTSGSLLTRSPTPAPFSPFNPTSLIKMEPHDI
Summary of the method: as §1

[14] = biological target: T9, ELK4 (Homo sapiens, UniProt P28324-2 1-405)
T9 sequence: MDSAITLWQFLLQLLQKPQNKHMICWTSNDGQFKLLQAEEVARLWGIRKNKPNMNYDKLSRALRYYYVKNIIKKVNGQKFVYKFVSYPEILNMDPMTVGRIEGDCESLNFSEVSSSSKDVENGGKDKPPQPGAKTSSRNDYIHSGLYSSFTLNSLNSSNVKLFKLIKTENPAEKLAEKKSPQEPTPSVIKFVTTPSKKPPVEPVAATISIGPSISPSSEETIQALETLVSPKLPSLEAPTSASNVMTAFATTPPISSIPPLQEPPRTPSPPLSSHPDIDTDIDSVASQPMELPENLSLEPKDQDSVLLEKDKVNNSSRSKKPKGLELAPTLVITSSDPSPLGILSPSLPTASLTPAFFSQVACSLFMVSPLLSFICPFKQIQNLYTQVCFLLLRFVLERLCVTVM
Summary of the method: as §1

[15] = biological target: T10, ETV2 (Homo sapiens, UniProt O00321 1-342)
T10 sequence: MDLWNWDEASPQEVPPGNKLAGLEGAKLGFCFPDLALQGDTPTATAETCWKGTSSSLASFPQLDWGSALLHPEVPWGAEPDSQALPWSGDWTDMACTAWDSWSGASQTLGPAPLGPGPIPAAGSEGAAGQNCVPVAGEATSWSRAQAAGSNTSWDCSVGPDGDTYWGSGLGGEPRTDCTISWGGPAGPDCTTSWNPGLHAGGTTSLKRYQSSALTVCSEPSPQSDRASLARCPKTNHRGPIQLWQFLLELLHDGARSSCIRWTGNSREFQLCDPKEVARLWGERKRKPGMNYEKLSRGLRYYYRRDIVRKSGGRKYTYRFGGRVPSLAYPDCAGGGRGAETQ
Summary of the method: as §1

[16] = biological target: T11, ELF3 (Homo sapiens, UniProt P78545 1-371)
T11 sequence: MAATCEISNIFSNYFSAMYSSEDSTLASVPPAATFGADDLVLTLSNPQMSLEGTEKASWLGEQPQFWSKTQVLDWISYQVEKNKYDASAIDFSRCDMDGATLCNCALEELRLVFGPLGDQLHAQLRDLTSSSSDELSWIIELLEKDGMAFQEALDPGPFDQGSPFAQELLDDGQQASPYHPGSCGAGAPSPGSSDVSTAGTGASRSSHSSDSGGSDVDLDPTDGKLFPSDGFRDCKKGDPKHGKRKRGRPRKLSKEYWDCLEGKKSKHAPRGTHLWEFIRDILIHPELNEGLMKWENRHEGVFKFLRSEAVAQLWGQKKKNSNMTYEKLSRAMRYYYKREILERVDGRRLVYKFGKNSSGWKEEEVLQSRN
Summary of the method: as §1

[17] = biological target: ETV1 (Homo sapiens, UniProt P50549 1-477)
ETV1, sequence (P50549 whole entry): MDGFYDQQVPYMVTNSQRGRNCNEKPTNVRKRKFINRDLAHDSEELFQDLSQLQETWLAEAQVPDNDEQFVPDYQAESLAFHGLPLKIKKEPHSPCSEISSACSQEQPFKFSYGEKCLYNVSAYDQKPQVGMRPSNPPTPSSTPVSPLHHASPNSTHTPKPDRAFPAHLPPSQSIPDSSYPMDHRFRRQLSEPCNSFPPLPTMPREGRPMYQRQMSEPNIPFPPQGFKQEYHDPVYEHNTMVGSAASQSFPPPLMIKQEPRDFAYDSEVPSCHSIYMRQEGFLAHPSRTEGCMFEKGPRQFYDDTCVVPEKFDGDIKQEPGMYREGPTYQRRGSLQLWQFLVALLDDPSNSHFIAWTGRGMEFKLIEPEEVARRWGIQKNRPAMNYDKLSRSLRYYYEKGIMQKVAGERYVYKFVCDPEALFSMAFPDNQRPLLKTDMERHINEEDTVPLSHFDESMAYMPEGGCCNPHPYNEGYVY
Summary of the method: as §1

Row | Sequence | binding signal [1] | binding signal [2] | binding signal [3] | binding signal [4] | binding signal [5] | binding signal [6] | binding signal [7] | binding signal [8] | binding signal [9] | binding signal [10] | binding signal [11] | binding signal [12] | binding signal [13] | binding signal [14] | binding signal [15] | binding signal [16] | binding signal [17]
1 | TTCAGT | 1.07 fold enrichment (6-mer frequency, TF over GST control) | 1.04 fold enrichment (6-mer frequency, TF over GST control) | 1.06 fold enrichment (6-mer frequency, TF over GST control) | 1.03 fold enrichment (6-mer frequency, TF over GST control) | 1.09 fold enrichment (6-mer frequency, TF over GST control) | 1.04 fold enrichment (6-mer frequency, TF over GST control) | 1.11 fold enrichment (6-mer frequency, TF over GST control) | 1 fold enrichment (6-mer frequency, TF over GST control) | 1.02 fold enrichment (6-mer frequency, TF over GST control) | 1.01 fold enrichment (6-mer frequency, TF over GST control) | 1.05 fold enrichment (6-mer frequency, TF over GST control) | 1.11 fold enrichment (6-mer frequency, TF over GST control) | 1.11 fold enrichment (6-mer frequency, TF over GST control) | 1.1 fold enrichment (6-mer frequency, TF over GST control) | 1.08 fold enrichment (6-mer frequency, TF over GST control) | 1.08 fold enrichment (6-mer frequency, TF over GST control) | 1.07 fold enrichment (6-mer frequency, TF over GST control)
2 | CTCACC | 1.26 fold enrichment (6-mer frequency, TF over GST control) | 1.32 fold enrichment (6-mer frequency, TF over GST control) | 1.32 fold enrichment (6-mer frequency, TF over GST control) | 1.13 fold enrichment (6-mer frequency, TF over GST control) | 1.2 fold enrichment (6-mer frequency, TF over GST control) | 1.24 fold enrichment (6-mer frequency, TF over GST control) | 1.24 fold enrichment (6-mer frequency, TF over GST control) | 1.34 fold enrichment (6-mer frequency, TF over GST control) | 1.3 fold enrichment (6-mer frequency, TF over GST control) | 1.2 fold enrichment (6-mer frequency, TF over GST control) | 1.16 fold enrichment (6-mer frequency, TF over GST control) | 1.25 fold enrichment (6-mer frequency, TF over GST control) | 1.28 fold enrichment (6-mer frequency, TF over GST control) | 1.2 fold enrichment (6-mer frequency, TF over GST control) | 1.17 fold enrichment (6-mer frequency, TF over GST control) | 1.33 fold enrichment (6-mer frequency, TF over GST control) | 1.25 fold enrichment (6-mer frequency, TF over GST control)
